# About 3,300 (8.5%) of roughly 39,000 compounds were called active. The entries come from a sample that favours actives as a whole.
# Test system: HepG2
# Experiment: cytotoxicity call (relative viability < 0.9)
# Conditions: 10 µM
row,SMILES,cytotoxicity call
1,Nc1ccccc1C(=O)N1CCOCC1,inactive
2,O=C(C[C@H]1C[C@H]2c3cc(NS(=O)(=O)c4ccc(F)cc4)ccc3O[C@H]2[C@H](CO)O1)NCc1cccc(F)c1,inactive
3,C[C@H]1CN([C@@H](C)CO)C(=O)c2ccccc2-c2ccccc2CO[C@H]1CN(C)C(=O)Nc1cccc(C(F)(F)F)c1,inactive
4,C[C@H]1CN([C@@H](C)CO)C(=O)Cc2cc(NS(=O)(=O)c3ccc(F)cc3)ccc2O[C@H]1CN(C)S(=O)(=O)c1cccs1,inactive
5,Cc1cc(Nc2cc(C)on2)nc([C@H]2CCN(C(=O)CN)C2)n1,inactive
6,C[C@@H]1CN([C@@H](C)CO)C(=O)c2cc(NC(=O)CCN3CCOCC3)ccc2O[C@H]1CN(C)C(=O)Nc1ccc2c(c1)OCO2,inactive
7,C[C@@H]1CCCCO[C@@H](CN(C)C(=O)Cc2ccccc2)[C@@H](C)CN([C@@H](C)CO)C(=O)c2cc(NC(=O)Nc3ccc(C(F)(F)F)cc3)ccc2O1,inactive
8,Cc1coc(C)c1C(=O)O[C@@H]1O[C@@H](C)[C@H](O)[C@@H](O)[C@H]1O,active
9,C[C@H]1CN([C@@H](C)CO)C(=O)c2cc(NS(=O)(=O)c3ccc(Cl)cc3)ccc2O[C@H]1CN(C)Cc1ccc(Cl)c(Cl)c1,active
10,COc1ccc(NC(=O)N(C)C[C@H]2OCCCC[C@@H](C)Oc3ccc(NC(=O)C4CCCCC4)cc3C(=O)N([C@H](C)CO)C[C@@H]2C)cc1,inactive
11,C[C@H](CO)N1C[C@H](C)[C@@H](CN(C)S(=O)(=O)c2ccc(F)cc2)Oc2ccc(NC(=O)Cn3cnnn3)cc2C1=O,inactive
12,C[C@@H]1CN([C@@H](C)CO)S(=O)(=O)c2ccc(C#Cc3ccc(F)cc3)cc2O[C@H]1CN(C)C(=O)CN(C)C,inactive
13,Nc1ncnc(N[C@H]2CCS(=O)(=O)C2)c1[N+](=O)[O-],inactive
14,CC(C)NC(=O)N(C)C[C@H]1Oc2c(NC(=O)NC3CCCCC3)cccc2C(=O)N([C@@H](C)CO)C[C@H]1C,inactive
15,C[C@@H]1CN([C@@H](C)CO)C(=O)Cc2cc(NC(=O)Nc3ccc(C(F)(F)F)cc3)ccc2O[C@H]1CN(C)Cc1ccc(C(=O)O)cc1,inactive
16,C[C@H](CO)N1C[C@H](C)[C@@H](CN(C)Cc2ccc(Oc3ccccc3)cc2)Oc2ccc(NC(=O)Nc3ccc(F)cc3)cc2C1=O,inactive
17,C[C@@H]1CCCCO[C@H](CN(C)CC2CCCCC2)[C@@H](C)CN([C@H](C)CO)C(=O)c2cc(NS(=O)(=O)c3ccc(Cl)cc3)ccc2O1,inactive
18,Cc1ccc(-c2nc(Nc3cccc(Cl)c3)sc2C)cc1,inactive
19,C[C@@H]1CN([C@@H](C)CO)C(=O)c2cc(NC(=O)Nc3ccccc3)ccc2O[C@H]1CN(C)Cc1ccc(Cl)c(Cl)c1,active
20,C[C@H](O)C#Cc1ccc2c(c1)O[C@@H](CN(C)C(=O)c1ccncc1)[C@H](C)CN([C@H](C)CO)S2(=O)=O,inactive
21,CO[C@@H]1CN(C)C(=O)c2ccc(NC(=O)C3CCOCC3)cc2OC[C@H](C)N(Cc2cccnc2)C[C@@H]1C,inactive
22,Cc1ccc(S(=O)(=O)Nc2ccc3c(c2)CC(=O)N([C@@H](C)CO)C[C@@H](C)[C@@H](CN(C)Cc2ccc(Cl)c(Cl)c2)O3)cc1,active

row,SMILES,cytotoxicity call
1,C[C@H](CO)N1C[C@H](C)[C@@H](CN(C)Cc2ccc(C(F)(F)F)cc2)Oc2c(NC(=O)Nc3ccc(F)cc3)cccc2C1=O,active
2,C[C@@H]1CN([C@H](C)CO)C(=O)c2cc(NC(=O)Nc3ccc(F)cc3)ccc2O[C@H]1CN(C)C(=O)Nc1ccc(C(F)(F)F)cc1,inactive
3,C[C@@H]1CN([C@@H](C)CO)C(=O)c2cc(C#Cc3ccc(F)cc3)cnc2O[C@H]1CN(C)Cc1ccccn1,inactive
4,C[C@H](CO)N1C[C@H](C)[C@@H](CN(C)C)OCCCC[C@H](C)Oc2ccc(NC(=O)Nc3ccc(C(F)(F)F)cc3)cc2C1=O,inactive
5,C[C@H]1CN([C@@H](C)CO)C(=O)c2cccc(NS(=O)(=O)c3cn(C)cn3)c2O[C@@H]1CN(C)C(=O)Nc1ccc(F)cc1,inactive
6,CC(C)CCCC(=O)N[C@@H](CCNCS(=O)(=O)O)C(=O)N[C@H](C(=O)N[C@@H](CCNCS(=O)(=O)O)C(=O)N[C@H]1CCNC(=O)[C@H]([C@@H](C)O)NC(=O)[C@H](CCNCS(=O)(=O)O)NC(=O)[C@H](CCNCS(=O)(=O)O)NC(=O)[C@H](CC(C)C)NC(=O)[C@H](CC(C)C)NC(=O)[C@H](CCNCS(=O)(=O)O)NC1=O)[C@@H](C)O,inactive
7,C[C@H](CO)N1C[C@H](C)[C@H](CN(C)S(=O)(=O)c2cccs2)Oc2ncc(C#Cc3ccccc3)cc2C1=O,inactive
8,C[C@@H]1CCCCO[C@@H](CN(C)CC2CC2)[C@H](C)CN([C@H](C)CO)C(=O)c2cc(NC(=O)Nc3ccc(F)cc3)ccc2O1,inactive
9,COc1ccc(CN2C[C@@H](C)[C@@H](OC)CN(C)C(=O)c3cc(NC(=O)c4nc5ccccc5s4)ccc3OC[C@@H]2C)cc1,inactive
10,Cc1ccc(S(=O)(=O)Nc2ccc3c(c2)C(=O)N([C@H](C)CO)C[C@@H](C)[C@H](CN(C)C(=O)C2CCCCC2)OCCCC[C@@H](C)O3)cc1,inactive
11,CO[C@H](CN(C)S(=O)(=O)c1ccc(F)cc1)[C@H](C)CN([C@@H](C)CO)S(=O)(=O)c1cccc(Cl)c1,inactive
12,Cc1noc(C)c1NC(=O)Nc1ccc2c(c1)C(=O)N([C@@H](C)CO)C[C@H](C)[C@H](CN(C)Cc1ccncc1)OCCCC[C@H](C)O2,inactive
13,C[C@H]1CC/C=C\[C@H]2O[C@@]34C=CCN(Cn5nnc6ccccc65)C(=O)[C@H]3N(CCCCCCO)C(=O)[C@@H]4[C@@H]2C(=O)O1,inactive
14,C[C@H](CO)N1C[C@H](C)[C@H](CN(C)C(=O)Nc2ccc(C(F)(F)F)cc2)OCc2cnnn2CCCC1=O,active
15,C[C@@H]1CN([C@@H](C)CO)C(=O)c2cc(NC(=O)Cc3ccccc3)ccc2O[C@H]1CN(C)Cc1ccc(-c2ccccc2)cc1,active
16,C[C@H]1CN([C@@H](C)CO)C(=O)c2cccc(NC(=O)C3CC3)c2O[C@H]1CN(C)C(=O)NC1CCCCC1,inactive
17,C[C@H]1CN([C@@H](C)CO)S(=O)(=O)c2ccc(-c3ccncc3)cc2O[C@H]1CN(C)Cc1ccc(Oc2ccccc2)cc1,inactive
18,C[C@@H]1CN([C@@H](C)CO)C(=O)c2cc(NC(=O)Nc3ccc(C(F)(F)F)cc3)ccc2O[C@H]1CN(C)C(=O)Nc1ccc(C(F)(F)F)cc1,inactive
19,C[C@@H]1CCCCO[C@@H](CN(C)Cc2ccc(C(F)(F)F)cc2)[C@@H](C)CN([C@@H](C)CO)C(=O)c2cc(NC(=O)Nc3ccccc3)ccc2O1,inactive
20,C[C@H]1CN([C@@H](C)CO)C(=O)Cc2cc(NC(=O)NC3CCCCC3)ccc2O[C@@H]1CN(C)Cc1ccc(Cl)c(Cl)c1,inactive
21,C[C@H](CO)N1C[C@H](C)[C@H](CN(C)Cc2ccc(Oc3ccccc3)cc2)Oc2ccc(NC(=O)Nc3ccc4c(c3)OCO4)cc2CC1=O,active
22,CCNC(=O)c1sc(C)nc1N,active

row,SMILES,cytotoxicity call
1,COc1cccc(S(=O)(=O)N2C[C@@H](O)COC[C@@H]3O[C@H](CC(=O)N4CCN(C)CC4)CC[C@H]32)c1,inactive
2,C[C@@H]1CN([C@H](C)CO)C(=O)c2cc(NC(=O)Nc3ccc4c(c3)OCO4)ccc2O[C@@H]1CN(C)S(C)(=O)=O,inactive
3,C[C@H]1CN([C@@H](C)CO)C(=O)c2cccc(NS(=O)(=O)c3ccccc3)c2O[C@H]1CN(C)Cc1ccc(-c2ccccc2)cc1,inactive
4,C[C@@H]1CCCCO[C@@H](CN(C)C(=O)Nc2ccc(C(F)(F)F)cc2)[C@H](C)CN([C@@H](C)CO)C(=O)c2cc(NS(=O)(=O)c3ccc(F)cc3)ccc2O1,active
5,CC(CCC(=O)NCC(=O)O)C1CCC2C3C(O)CC4CC(O)CCC4(C)C3CC(O)C12C (stereo not given),inactive
6,C[C@@H]1CN([C@H](C)CO)C(=O)c2cc(NS(=O)(=O)c3ccc(F)cc3)ccc2O[C@@H](C)CCCCO[C@@H]1CN(C)Cc1ccc2c(c1)OCO2,inactive
7,COc1ccc(NC(=O)N(C)C[C@@H]2Oc3c(NC(=O)c4ccc(-c5nccs5)cc4)cccc3C(=O)N([C@@H](C)CO)C[C@H]2C)cc1,inactive
8,C[C@@H]1CCCCO[C@H](CN(C)C(=O)Nc2ccc3c(c2)OCO3)[C@H](C)CN([C@@H](C)CO)C(=O)c2cc(NC(=O)CCC(F)(F)F)ccc2O1,inactive
9,Cc1noc(C)c1NC(=O)N(C)C[C@H]1OCCCC[C@@H](C)Oc2ccc(NC(=O)CCC(F)(F)F)cc2C(=O)N([C@H](C)CO)C[C@@H]1C,inactive
10,C[C@H](CO)N1C[C@H](C)[C@H](CN(C)Cc2ccc(Oc3ccccc3)cc2)Oc2ccc(NC(=O)CCCN(C)C)cc2C1=O,active
11,COc1ccc(S(=O)(=O)Nc2ccc3c(c2)C(=O)N([C@H](C)CO)C[C@H](C)[C@H](CN(C)Cc2ccc(C(=O)O)cc2)OCCCC[C@@H](C)O3)cc1,inactive
12,CC(=C/C(=O)O)/C=C/c1ccccc1,inactive
13,Cc1nc(CCO)cs1,inactive
14,C[C@H](CO)N1C[C@H](C)[C@@H](CN(C)Cc2ccccc2)Oc2c(NC(=O)c3ccc(-c4nccs4)cc3)cccc2C1=O,inactive
15,CN(C)CCOC(c1ccccc1)c1ccccc1.Cl,inactive
16,C[C@@H]1CCCCO[C@H](CN(C)Cc2ccc(C(F)(F)F)cc2)[C@@H](C)CN([C@@H](C)CO)C(=O)c2cc(NC(=O)Cc3ccccc3)ccc2O1,inactive
17,CCn1c(=S)ccc2ccccc21,inactive
18,C[C@@H]1CN([C@H](C)CO)C(=O)c2cc(C#CC3(O)CCCC3)cnc2O[C@H]1CN(C)C(=O)Cc1cccnc1,inactive
19,CC(C)(C)[S@](=O)N1Cc2cc(C(=O)N[C@@H]3CCN(Cc4ccccc4)C3)nc(-c3cccc(-c4ccncc4)c3)c2[C@@H]1CCO,inactive
20,CC1(C)C[C@H](c2nc(-c3ccccc3)cs2)CCS1,active
21,Cc1ccc(S(=O)(=O)Nc2ccc3c(c2)C(=O)N([C@@H](C)CO)C[C@H](C)[C@H](CN(C)C(=O)NC2CCCCC2)OCCCC[C@H](C)O3)cc1,inactive

# Reference: the antibiotic and cytotoxicity screens of Wong et al. (2023)
